Data: PubChem BioAssay (NCI)
Compounds without any hit were thinned out: in the full panel of roughly 83,000, 20% have a hit.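 Single-concentration screen, 48 h exposure, 96-well plates. Endpoint: percent growth. Below 10 = active.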 Calls of active or inactive are those of the source.

Tests used:
Test in all cases: NCI-60 one-dose screen, 48 h (100 = growth as untreated, 0 = no growth, -100 = all killed)
[1] = test system: SR leukemia; conditions: 10 µM unless noted
[2] = test system: RPMI-8226 leukemia; conditions: 10 µM unless noted
[3] = test system: OVCAR-8 ovarian; conditions: 10 µM unless noted
[4] = test system: OVCAR-5 ovarian; conditions: 10 µM unless noted
[5] = test system: OVCAR-4 ovarian; conditions: 10 µM
[6] = test system: SK-OV-3 ovarian; conditions: 10 µM unless noted
[7] = test system: IGROV1 ovarian; conditions: 10 µM unless noted
[8] = test system: OVCAR-3 ovarian; conditions: 10 µM unless noted
[9] = test system: HS 578T breast; conditions: 10 µM unless noted
[10] = test system: NCI/ADR-RES ovarian; conditions: 10 µM unless noted
[11] = test system: BT-549 breast; conditions: 10 µM unless noted
[12] = test system: MDA-MB-435 melanoma; conditions: 10 µM unless noted
[13] = test system: SW-620 colon; conditions: 10 µM unless noted
[14] = test system: MCF7 breast; conditions: 10 µM unless noted
[15] = test system: HCT-116 colon; conditions: 10 µM unless noted
[16] = test system: HCC-2998 colon; conditions: 10 µM unless noted
[17] = test system: KM12 colon; conditions: 10 µM unless noted
[18] = test system: T-47D breast; conditions: 10 µM unless noted

Compound | growth [1] | growth [2] | growth [3] | growth [4] | growth [5] | growth [6] | growth [7] | growth [8] | growth [9] | growth [10] | growth [11] | growth [12] | growth [13] | growth [14] | growth [15] | growth [16] | growth [17] | growth [18]
CC/C=C(\C)C(CCC)(CN=O)C(=O)OCC (stereo unspecified) | 87.6% (inactive) | 96.3% (inactive) | 105% (inactive) | 113% (inactive) | 110% (inactive) | 99.9% (inactive) | 118% (inactive) | 127% (inactive) | 143% (inactive) | 108% (inactive) | 112% (inactive) | 117% (inactive) | 109% (inactive) | 102% (inactive) | 92.2% (inactive) | 96.2% (inactive) | 112% (inactive) | –
Cc1ccc(S(=O)(=O)NCCCNc2nccc(-c3c(-c4cccc(F)c4)nc4occn34)n2)cc1 | 87.9% (inactive) | 54.8% (inactive) | 65% (inactive) | 96.5% (inactive) | 73.4% (inactive) | 68.3% (inactive) | 48.1% (inactive) | 89.7% (inactive) | 68% (inactive) | – | 92.1% (inactive) | 43.4% (inactive) | 76.8% (inactive) | – | 53.6% (inactive) | 117% (inactive) | 77.6% (inactive) | 39.5% (inactive)
COc1cc(C)cc2oc3oc(=N)c(C(=O)c4ccccc4)cc3c(=O)c12 | 94.5% (inactive) | 116% (inactive) | 105% (inactive) | 95.2% (inactive) | 105% (inactive) | 120% (inactive) | 93.9% (inactive) | 101% (inactive) | – | 106% (inactive) | 97.3% (inactive) | 102% (inactive) | 104% (inactive) | 96.2% (inactive) | 93.9% (inactive) | 108% (inactive) | 104% (inactive) | 103% (inactive)
CN(C)CCOc1ccc(/C(=C(/CCCl)c2ccccc2)c2ccccc2)cc1 | -17% (active) | -11.4% (active) | 26.7% (inactive) | 47% (inactive) | 32.9% (inactive) | 33.6% (inactive) | 30.5% (inactive) | 12.9% (inactive) | – | 14.1% (inactive) | 46.8% (inactive) | -7.62% (active) | 15.8% (inactive) | 3.24% (active) | 6.56% (active) | -41.2% (active) | -47.4% (active) | 25.6% (inactive)
Cc1ccc(S(=O)(=O)n2cc(C(=O)C(=O)N3CCCCC3)c3ccccc32)cc1 | 57.6% (inactive) | 45.9% (inactive) | 91.9% (inactive) | 76.3% (inactive) | 49.9% (inactive) | 92% (inactive) | 71.9% (inactive) | 77% (inactive) | – | 73.8% (inactive) | 74.8% (inactive) | 87.1% (inactive) | 123% (inactive) | 85.8% (inactive) | 65.6% (inactive) | 82.3% (inactive) | 87.6% (inactive) | 36.1% (inactive)
COc1ncnc2c(-c3ccccc3)cn(COCc3ccccc3)c12 | 18.2% (inactive) | 29.2% (inactive) | 26.6% (inactive) | 110% (inactive) | 54.4% (inactive) | 82.7% (inactive) | 71% (inactive) | 62.8% (inactive) | 81.2% (inactive) | – | 36.6% (inactive) | 29.7% (inactive) | 67.4% (inactive) | 48.1% (inactive) | 41.7% (inactive) | 70% (inactive) | 42.5% (inactive) | 14% (inactive)
O=C(NCCCCCCCNC(=O)OCc1ccc2c(Cl)cc(Cl)c(O)c2n1)OCc1ccc2c(Cl)cc(Cl)c(O)c2n1 | 6.26% (active) | -15.5% (active) | -8.93% (active) | -76.8% (active) | -71.9% (active) | 35% (inactive) | -86.2% (active) | -87.2% (active) | -9.29% (active) | – | – | -86.4% (active) | -67.3% (active) | -30.2% (active) | -70% (active) | -75.8% (active) | -82.4% (active) | -62.5% (active)
CC(=O)CC(=O)SC1=NCCS1 | 102% (inactive) | 98.1% (inactive) | 99.3% (inactive) | 117% (inactive) | 109% (inactive) | 112% (inactive) | 140% (inactive) | 113% (inactive) | – | 113% (inactive) | 116% (inactive) | 106% (inactive) | 97.7% (inactive) | 108% (inactive) | 116% (inactive) | 112% (inactive) | 102% (inactive) | 104% (inactive)
CCCCC1COc2cccc3c2N1C=C/C3=C\C(=O)n1ccc2ccccc21 (stereo unspecified) | 16.5% (inactive) | 65.7% (inactive) | 91.8% (inactive) | 94.5% (inactive) | 65.2% (inactive) | 77.1% (inactive) | 70.2% (inactive) | 68.4% (inactive) | 88% (inactive) | 67.2% (inactive) | 89.9% (inactive) | -16.4% (active) | 46.4% (inactive) | 48.6% (inactive) | 58.3% (inactive) | 101% (inactive) | 68.2% (inactive) | –
COc1cccc(-c2[nH]c(=S)ncc2C(=O)c2ccccc2)c1 | 28.3% (inactive) | 113% (inactive) | 97.4% (inactive) | 93.8% (inactive) | 94.9% (inactive) | 107% (inactive) | 77.2% (inactive) | 83.2% (inactive) | – | 91.8% (inactive) | 73.9% (inactive) | -20% (active) | 66.6% (inactive) | 69.8% (inactive) | 61.3% (inactive) | 102% (inactive) | 51.5% (inactive) | 104% (inactive)
c1nc(N2CCOCC2)c2[nH]ccc2n1 | 92% (inactive) | 94.1% (inactive) | 106% (inactive) | 116% (inactive) | 106% (inactive) | 110% (inactive) | 112% (inactive) | 118% (inactive) | 96.7% (inactive) | – | 101% (inactive) | 112% (inactive) | 111% (inactive) | 90.6% (inactive) | 103% (inactive) | 110% (inactive) | 115% (inactive) | 112% (inactive)
CC1Cc2c(ncnc2-n2cnc3ccccc32)N(C)c2ccccc21 (stereo unspecified) | 15.2% (inactive) | 26.2% (inactive) | 44.1% (inactive) | 95.2% (inactive) | 65.2% (inactive) | 17.2% (inactive) | 62.5% (inactive) | 14.7% (inactive) | 36.6% (inactive) | – | – | -23.7% (active) | – | 18.2% (inactive) | 21.3% (inactive) | 64.8% (inactive) | 27.8% (inactive) | 33.3% (inactive)
OC(c1ccc(Cl)cc1)(c1ccc(Cl)cc1)C(O)(c1ccc(Cl)cc1)c1ccc(Cl)cc1 | 25.9% (inactive) | 30.8% (inactive) | 56.8% (inactive) | 71.7% (inactive) | 44.8% (inactive) | 35.9% (inactive) | 19.6% (inactive) | 40.7% (inactive) | 68.6% (inactive) | – | – | 29.3% (inactive) | 44.4% (inactive) | 49.7% (inactive) | 7.19% (active) | 48.6% (inactive) | 24.2% (inactive) | 32.9% (inactive)
Nc1cc(N)c(N=Nc2ccc(S(=O)(=O)O)cc2)cc1N=Nc1ccc(-c2ccc(N=Nc3ccc(O)c(C(=O)O)c3)cc2)cc1 | 110% (inactive) | 99.2% (inactive) | 100% (inactive) | 108% (inactive) | 103% (inactive) | 100% (inactive) | 104% (inactive) | – | 105% (inactive) | 98.9% (inactive) | 113% (inactive) | 100% (inactive) | 105% (inactive) | 95.5% (inactive) | 102% (inactive) | 104% (inactive) | 101% (inactive) | 90.1% (inactive)
O=[N+]([O-])c1cccc(/C=C/c2ccc3ccccc3n2)c1 | 78.2% (inactive) | 90.7% (inactive) | 57.1% (inactive) | 130% (inactive) | 38.9% (inactive) | 70.8% (inactive) | 79.9% (inactive) | 88.5% (inactive) | – | 71.2% (inactive) | 73.7% (inactive) | 79.8% (inactive) | 85.5% (inactive) | – | 82.4% (inactive) | 81% (inactive) | 82.7% (inactive) | 79.5% (inactive)
COCc1nc2ccccc2[nH]1 | 101% (inactive) | 108% (inactive) | 102% (inactive) | 99.8% (inactive) | 106% (inactive) | 101% (inactive) | 101% (inactive) | – | 101% (inactive) | 98.9% (inactive) | 164% (inactive) | 102% (inactive) | 106% (inactive) | 88.7% (inactive) | 99.9% (inactive) | 106% (inactive) | 106% (inactive) | 104% (inactive)
CC1Cc2ccc(OCCN(C)C)cc2C1=O (stereo unspecified) | 101% (inactive) | 88.4% (inactive) | 101% (inactive) | 105% (inactive) | 110% (inactive) | 97.8% (inactive) | 106% (inactive) | 110% (inactive) | – | 107% (inactive) | 99.3% (inactive) | 102% (inactive) | 101% (inactive) | 100% (inactive) | 95.4% (inactive) | 109% (inactive) | – | –
